In the library only some 10% were active in any assay of this set; here they are far more common.
3T3 cytotox = Cytotoxic Profiling in NIH 3T3 Cell Line of Diverse Libraries Using Quantitative High-Throughput Screening; NIH 3T3 viability, CellTiter-Glo ATP luminescence, 48-72 h; Potency, µM (titrated, usually from 96.7 µM), without a hit: top-dose activity change, negative = cytotoxicity, actives largely listed as inhibitors; actives 4.3% (n = 94,000); note: nearly all actives have a fitted effect of over 55% in size
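Cytotoxicity is measured as loss of cellular ATP: NIH 3T3 cells (400/well) are exposed to compound for 48 or 72 hr at 37 °C, then CellTiter-Glo luminescence is imaged after 10 min at room temperature.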
FLuc inh = Firefly luciferase inhibition profiling of diverse chemical library using quantitative high-throughput screening | Luciferin 4-monooxygenase (Photinus pyralis), P08659 | purified P. pyralis luciferase, luminescence, biochemical | Potency, µM (doses to about 115 µM), actives largely listed as inhibitors | actives 2.5% (n = 76,000) | AID 1347043, 2019; note: nearly all actives have a fitted effect of over 65% in size
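Biochemical qHTS: compound (6-point titration) added to 10uM D-luciferin plus 10uM ATP in Tris acetate pH 7.5 buffer with Mg, Tween-20 and BSA, then purified enzyme at 10nM; light output imaged.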
hNpr1 antagonist = Natriuretic polypeptide receptor (hNpr1) antagonism - Primary qHTS; Potency, µM (series often up to 46.3 µM), for inactives: top-dose activity change, negative = inhibition, most hits filed as inhibitors; actives 1.6% (n = 76,000); HEK293 hNpr1 GloSensor cGMP, ANP-stimulated luminescence; calls by dose curve; note: nearly all actives have a fitted effect of over 60% in size
Target sequence (P16066 whole entry, looked up): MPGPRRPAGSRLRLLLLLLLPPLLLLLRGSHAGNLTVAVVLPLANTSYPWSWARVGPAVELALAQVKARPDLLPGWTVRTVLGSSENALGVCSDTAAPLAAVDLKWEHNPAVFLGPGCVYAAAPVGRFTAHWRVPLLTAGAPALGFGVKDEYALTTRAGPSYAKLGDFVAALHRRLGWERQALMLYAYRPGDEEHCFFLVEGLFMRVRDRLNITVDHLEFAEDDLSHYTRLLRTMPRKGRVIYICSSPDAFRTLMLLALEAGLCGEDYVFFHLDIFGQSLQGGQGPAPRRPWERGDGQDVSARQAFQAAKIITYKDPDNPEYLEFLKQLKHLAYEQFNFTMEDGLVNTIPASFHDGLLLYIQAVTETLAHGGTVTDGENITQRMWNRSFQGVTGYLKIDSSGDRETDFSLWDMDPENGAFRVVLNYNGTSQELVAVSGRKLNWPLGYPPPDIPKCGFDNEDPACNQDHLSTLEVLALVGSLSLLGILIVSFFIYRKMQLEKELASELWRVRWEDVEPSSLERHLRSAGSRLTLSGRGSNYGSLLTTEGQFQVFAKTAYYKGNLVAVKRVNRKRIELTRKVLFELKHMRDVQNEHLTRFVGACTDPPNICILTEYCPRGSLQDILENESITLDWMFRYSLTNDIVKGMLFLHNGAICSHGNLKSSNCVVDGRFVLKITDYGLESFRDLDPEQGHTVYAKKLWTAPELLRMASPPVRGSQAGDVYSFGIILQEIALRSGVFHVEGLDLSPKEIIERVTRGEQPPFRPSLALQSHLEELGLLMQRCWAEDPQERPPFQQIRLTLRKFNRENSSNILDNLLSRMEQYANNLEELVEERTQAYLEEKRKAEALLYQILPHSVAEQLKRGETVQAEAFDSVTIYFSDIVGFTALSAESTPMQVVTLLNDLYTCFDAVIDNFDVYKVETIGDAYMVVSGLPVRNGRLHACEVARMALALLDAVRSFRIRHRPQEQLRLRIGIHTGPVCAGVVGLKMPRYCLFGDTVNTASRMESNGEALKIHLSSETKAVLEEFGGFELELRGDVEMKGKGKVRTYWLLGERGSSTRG
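Compound pre-incubated 30 min at room temperature on GloSensor-loaded HEK293 cells stably carrying hNpr1 and the pGS-40F cGMP biosensor. Stimulation uses hNppA at 0.1 nM final; luminescence is taken at baseline and 20 min post-agonist.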
HEK293 tox = Cytotoxic Profiling in HEK 293 Cell Line of Diverse Libraries Using Quantitative High-Throughput Screening | HEK 293 viability, ATP luminescence (CellTiter-Glo), 48-72 h | Potency, µM (doses to about 115 µM), inactives show at the top dose activity change, negative = cytotoxicity, hits mostly inhibitors | actives 6.6% (n = 94,000); note: nearly all actives have a fitted effect of over 60% in size
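HEK 293 cells seeded at 250 cells/well were exposed to compound for 48 or 72 hr at 37 degree Celsius. Viability taken as ATP content by CellTiter-Glo luminescence.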
GPT2 inhibitor = Primary qHTS assay for inhibitors of Glutamate pyruvate transaminase 2 (GPT2); Recombinant GPT2, coupled pyruvate oxidase/HRP Amplex Red fluorescence; Potency, µM (top dose mostly 57.7 µM), without a hit: at the top dose activity change, negative = inhibition, most hits filed as inhibitors; actives 0.25% (n = 100,000); AID 1671188, 2021; note: nearly all actives have a fitted effect of over 60% in size
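Fluorescence of coupled pyruvate oxidase/HRP/Amplex Red system (50uM Amplex, 30 min, dark) reports pyruvate formed by GPT2. Enzyme reaction: 10ng/uL GPT2, 2mM L-alanine, 250uM a-KG, 30 min room temperature, pH 7.5; 50uM AOA control.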
The depositor's hits bear a star; i = inactive; ? = inconclusive; . = no result shown; ! = not active in a repeat; [ ] = dose if it differs, or a comment. Unless noted, calls come from the whole dose curve; as a rule, active = well fitted curve in the direction sought with a large enough effect; inconclusive = small, poorly fitted or top-dose-only effect, or another doubt; inactive = no such curve, though single readings can be large; an effect the other way counts as inactive or inconclusive. % is set by controls: 0 for no effect and ±100 for the full control effect; potency is the fitted concentration of half-maximal effect.

SMILES | 3T3 cytotox | FLuc inh | hNpr1 antagonist | HEK293 tox | GPT2 inhibitor
CC(C)n1cc(CN2CCCC23CCN(c2ccc(C(F)(F)F)cn2)CC3)cn1 | ? | i | ? | ? | 4.0%
O=C(c1cc(F)ccc1Cl)N1CCC(n2cc(-c3nc(-c4ccccc4)no3)nn2)C1 (stereo not given) | ? | ? | 12.6µM* | ? | i
Cc1ccc(NC(=O)c2ccc3c(c2)N(C)C2CCCCN2C3=O)cc1C (stereo not given) | ? | 39.8µM* | -3.3% | ? | -10.0%
O=C(C1CCN(Cc2ccccc2-c2ccccc2F)CC1)N1CCOCC1 | -21.7% | . | . | -23.1% | 4.9%
COc1ccccc1Nc1ccnc(N2CCCC(C(=O)NCCc3ccccc3F)C2)n1 (stereo not given) | ? | . | . | 35.5µM*! | -10.4%
COc1ccc2cc(C3CN(c4ncnc(C)c4C)CCO3)ccc2c1 (stereo not given) | ? | ? | 2.51µM* | ? | -6.1%
OCc1cccc(-c2ccc3ncc(Nc4cccnc4)n3n2)c1 | ? | i | 2.0%[70.6 µM] | -9.6%[172 µM] | ?
CCOc1cc(=O)n2c(c1C(=O)Nc1ccc3c(c1)OCO3)CCCC2 | ? | 39.8µM* | -1.5% | ? | i
CC(O)c1cc2n(n1)CCN(C(=O)c1cc(=O)n(C)c(=O)n1C)C2 (stereo not given) | -1.4% | i | 2.8% | 2.3% | i
C[C@H](O)C(=O)N1CCc2ccc(S(=O)(=O)NCCOc3ccccc3)cc2C1 | -13.6% | i | -1.1% | ? | i[11.5 µM]
O=C(NCc1c[nH]c(=O)[nH]c1=O)C1CCN(Cc2ccco2)CC1 | -1.5% | i | 3.8% | -28.2% | -10.8%
O=C(NCC(=O)N1CCC(c2ccccc2)CC1)c1ccc(-c2cnc3ccccc3c2)cc1 | -12.4% | . | . | -2.5% | i
COC1C(=O)N(c2cccc(F)c2)C12CCN(C(=O)c1ccncc1)CC2 (stereo not given) | -12.0% | i | -6.3% | -7.8% | -9.1%
COc1ccc(-c2cnc3[nH]cc(CC(N)=O)c3c2)cc1OC | 10µM* | i | -1.5%[70.6 µM] | ? | -1.4%[88.5 µM]
Cc1ccc(C(=O)N2CCC(n3cc(-c4nc(-c5ccccc5)no4)nn3)C2)cc1C (stereo not given) | ? | 31.6µM* | 2µM* | 44.7µM* | i
Oc1ccccc1CN1CCOC[C@H]1c1ncc(-c2cccc(Cl)c2)[nH]1 | ? | i | -17.9%[70.6 µM] | 89.1µM* | -4.0%[88.5 µM]
C[C@@H]1C(=O)O[C@H]2[C@H]1CC[C@@]1(C)Cc3sc(Nc4ccccc4)nc3[C@@H](C)[C@H]21 | ? | ? | ? | ? | i
O=[S+]([O-])(Nc1cccnc1)c1ccc2c(c1)OCCN(Cc1cncc(F)c1)C2 | 44.7µM* | i | 5.5%[70.6 µM] | -8.6%[172 µM] | -4.1%[88.5 µM]
CN1c2cc(C(=O)Nc3ccc(Oc4ccccc4)cc3)ccc2C(=O)N2CCCCCC21 (stereo not given) | ? | ? | ? | 10µM* | -6.8%
O=C(NCC1CCN(c2cc(-c3ccc(Cl)cc3)[nH]n2)CC1)c1cc(C2CC2)[nH]n1 | 35.5µM* | ? | ? | ? | ?
COc1ccc(CNC(=O)c2cc3c(n2C)CCN(Cc2ccc(F)cc2)C3)cc1 | ? | i | -25.6% | ? | 3.6%
Cc1noc(C)c1-c1cc2c(cc(C)n2C)c(-c2cccnc2)n1 | ? | i | 4.4%[70.6 µM] | ? | -18.7%[88.5 µM]
O=C(NC1CC1)C1CCN(Cc2ccccc2-c2ccccc2F)CC1 | -31.2% | . | . | -20.1% | 2.0%
O=C(NCc1cccc(C(F)(F)F)c1)c1ccc2nnc(Cc3ccc(Cl)cc3)n2c1 | 22.4µM* | . | . | 31.6µM* | -18.7%
COc1ccc2nc3n(c2c1)[C@@H](CNS(=O)(=O)c1ccc(F)cc1)COC3 | ? | i | 0.1%[70.6 µM] | -29.5%[172 µM] | i
SMILES | 3T3 cytotox | FLuc inh | hNpr1 antagonist | HEK293 tox | GPT2 inhibitor
CC1Oc2ccc(NC(=O)CC(C)(C)C)cc2CN(Cc2ccccc2F)C1=O (stereo not given) | ? | i | -11.4% | -42.9% | 0.5%
CC(=O)Nc1cccc(OCc2nnc(C(=O)N3CCC[C@@H]3C(c3ccccc3)c3ccccc3)n2-c2ccccc2)c1 | ? | i | -18.3% | ? | -4.9%
CCN1c2cc(C(=O)Nc3cccc(C)c3)ccc2C(=O)N2CCCCC21 (stereo not given) | 35.5µM* | i | -2.2% | 31.6µM* | i
O=c1cc(-c2ccccn2)oc2c(-c3cn[nH]c3)nccc12 | 11.2µM* | i | -1.4%[70.6 µM] | ? | -7.9%[88.5 µM]
COc1ccc(S(=O)(=O)NC[C@H]2COCc3nc4ccc(C)cc4n32)cc1 | 89.1µM* | i | ? | ? | -1.6%[88.5 µM]
O=[S+]1([O-])NCC2(CCN(Cc3ccc(OC(F)(F)F)cc3)CC2)Nc2ccccc21 | ? | i | 1.5% | 39.8µM* | 2.3%
Cc1cc(C)cc(C2(CNC(=O)C3CC4(CCNCC4)CN3)CCCC2)c1 (stereo not given) | ? | i | -12.2% | 79.4µM* | i
COC1CN(c2cccc(F)c2)C12CCN(C(=O)C1CCC1)CC2 (stereo not given) | -19.4% | i | 2.8% | ? | i
O=C(NCC1CC1)c1cn2cc(-c3ccc(C(F)(F)F)cc3)sc2n1 | ? | . | . | ? | 1.5%
O=C(c1ccsc1)N1CCCC(c2nc(C3CCOCC3)no2)C1 (stereo not given) | -10.4% | i | 1.3% | -1.8% | i
COc1cccc(CN2CCOC3(CCN([S+](=O)([O-])c4c(C)noc4C)CC3)C2=O)c1 | 20µM* | i | -4.3% | -25.6% | 4.1%
CN(CCC(N)=O)Cc1ccccc1OCC(O)CN1CCc2ccccc2C1 (stereo not given) | ? | i | 4.3% | -10.1% | -6.7%
O=C(NCC1CCCCC1)c1nc2sccn2c1-c1ccc(F)cc1 | ? | . | . | -27.5% | i
CCCN(C)c1nccnc1OC1CCN(C(=O)C(C)C)C1 (stereo not given) | ? | 22.4µM* | -13.8% | -16.5% | -6.9%
CCN1C(=O)CN(C(=O)c2cccnc2)CC12CCOCC2 | i | i | 6.7% | -8.6% | i
COc1ccccc1-c1ccc(C(=O)N2CCC(NC(=O)c3ccccc3)CC2)cc1 | ? | . | . | ? | -1.4%
COc1cccc(NC(=O)N(C[C@H]2O[C@H](Cc3cc(-c4ccccc4)on3)CC[C@@H]2O)C(=O)Nc2cccc(OC)c2)c1 | ? | i | -0.7% | ? | 1.0%
CN1CC(=O)N(C2CCC2)Cc2c1ncnc2N1CCC(Cc2ccccc2)CC1 | 44.7µM* | i | -11.0% | ? | i
COCCNC(=O)CCc1ccc2c(c1)CN(C(=O)NC(C)C)CCO2 | -7.8% | i | -0.5% | -20.6% | i
